Source: the supplement of paper PMC7695840

Tests used:
[1] = tested on: Staphylococcus aureus MW2 delta-mecA (mecA-); experiment: normalized GFP fluorescence (growth of mecA- strain) (fraction of control range); higher = more growth of mecA- strain; conditions: compound concentration: 150 uM; cefoxitin: subinhibitory; fluorescent label: GFP
Outline: (§1)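 Pre-induced S. aureus MW2 cells carrying the gene (DsRed) and deletion cells lacking it (GFP) were combined 1:1 in LB containing a subinhibitory antibiotic dose set each day, then dispensed at 5 µL/well onto 150 μM compound (1.5% DMSO) in 1536-well plates as a single replicate. After 20 h at 37 °C and 90% humidity without shaking, DsRed (540/590) and GFP (485/520) were read. Each channel was scaled per plate between the medians of the single-strain controls, and plates with high untreated ratios and rows with DsRed/GFP >10 were excluded.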

[2] = tested on: Staphylococcus aureus MW2 (mecA+); experiment: normalized DsRed fluorescence (growth of mecA+ strain) (fraction of control range); higher = more growth of mecA+ strain; conditions: compound concentration: 150 uM; cefoxitin: subinhibitory; fluorescent label: DsRed
Outline: as §1

CC(=O)NS(=O)(=O)c1ccc(N)cc1
normalized GFP fluorescence [1]: 0.792 | normalized DsRed fluorescence [2]: 0.694

NC(=O)c1ncn([C@@H]2O[C@H](CO)[C@@H](O)[C@H]2O)c1N [AICAR (Acadesine)]
normalized GFP fluorescence [1]: 0.547 | normalized DsRed fluorescence [2]: 0.71

CCNC(=O)CCC/C=C\C[C@@H]1[C@@H](/C=C/[C@@H](O)CCc2ccccc2)[C@H](O)C[C@@H]1O [Bimatoprost]
normalized GFP fluorescence [1]: 0.224 | normalized DsRed fluorescence [2]: 0.865

Cc1cn[nH]c1
normalized GFP fluorescence [1]: 0.665 | normalized DsRed fluorescence [2]: 0.838

Cc1nnc(C(C)C)n1C1C[C@H]2CC[C@@H](C1)N2CC[C@H](NC(=O)C1CCC(F)(F)CC1)c1ccccc1 (stereo in doubt) [Maraviroc]
normalized GFP fluorescence [1]: 0.747 | normalized DsRed fluorescence [2]: 0.67

NC(=O)[C@@H]1CCCN1C(=O)[C@H](Cc1c[nH]cn1)NC(=O)[C@@H]1CCC(=O)N1
normalized GFP fluorescence [1]: 0.621 | normalized DsRed fluorescence [2]: 0.766

O=C(O)c1cccnc1 [Niacin (Nicotinic acid)]
normalized GFP fluorescence [1]: 0.536 | normalized DsRed fluorescence [2]: 0.614

CCCCCCCCCCC[C@@H](C[C@@H]1OC(=O)[C@H]1CCCCCC)OC(=O)[C@H](CC(C)C)NC=O
normalized GFP fluorescence [1]: 0.94 | normalized DsRed fluorescence [2]: 0.482

CN1CCN(C2=Nc3ccccc3Oc3ccc(Cl)cc32)CC1
normalized GFP fluorescence [1]: 0.35 | normalized DsRed fluorescence [2]: 1.01

CC(C(=O)O)c1ccc(N2Cc3ccccc3C2=O)cc1 (stereo not drawn)
normalized GFP fluorescence [1]: 0.227 | normalized DsRed fluorescence [2]: 0.501

CC(=O)N(CC(O)CN(C(C)=O)c1c(I)c(C(=O)NCC(O)CO)c(I)c(C(=O)NCC(O)CO)c1I)c1c(I)c(C(=O)NCC(O)CO)c(I)c(C(=O)NCC(O)CO)c1I (stereo not drawn)
normalized GFP fluorescence [1]: 0.268 | normalized DsRed fluorescence [2]: 0.83

NCCNCCNCCN
normalized GFP fluorescence [1]: 0.763 | normalized DsRed fluorescence [2]: 0.66

CCCNC(C)C(=O)Nc1ccccc1C (stereo not drawn)
normalized GFP fluorescence [1]: 0.223 | normalized DsRed fluorescence [2]: 0.919

CC1(C)[C@@H](O[C@H]2O[C@H](C(=O)O)[C@@H](O)[C@H](O)[C@H]2O[C@@H]2O[C@H](C(=O)O)[C@@H](O)[C@H](O)[C@H]2O)CC[C@]2(C)[C@H]3C(=O)C=C4[C@@H]5C[C@@](C)(C(=O)O)CC[C@]5(C)CC[C@@]4(C)[C@]3(C)CC[C@@H]12 [Glycyrrhizic acid]
normalized GFP fluorescence [1]: 0.122 | normalized DsRed fluorescence [2]: 1.7
